Assay outcomes deposited in PubChem BioAssay by Broad Institute.
Hedgehog inh: Sonic Hedgehog pathway inhibition. Shh-LIGHT2 Gli-luciferase reporter, 30 h. inhibition, % (test concentration not listed). actives 2.1% (n = 22,000);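 active means mean inhibition across valid replicates above about 65%, limit read from the data; inconclusive means mean under the limit, yet half or more replicates past it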;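 further: pathway switched on by Shh-conditioned medium diluted 1 in 25 in low serum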
MITF inhib: MITF inhibition. actives 0.28% (n = 37,000). inhibition, % (concentration not given with the values). TRPM1 promoter luciferase, luminescence, 24 h; in the data active means inhibition above about 85%; inconclusive means no clear call, values can overlap the other calls; inactive means below about 68%;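 further: human melanocyte line stably carrying TRPM1 promoter luciferase reporter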
NOMO-1 viab: STK33 inhibitor candidate reducing NOMO-1 cell viability. AID 2330. inhibition, % (no concentration beside the values). actives 7.5% (n = 37,000). NOMO-1 AML viability, CellTiter-Glo luminescence, 72 h; in the data active means inhibition above about 80%; inconclusive means no clear call, values can overlap the other calls
Active calls of the source: *; ? = inconclusive; . = no result shown; ! = not active in a repeat. An excerpt weighted towards active compounds, which were near 8.1% of everything screened.

SMILES	Hedgehog inh	MITF inhib	NOMO-1 viab
C[C@H]1CN([C@@H](C)CO)C(=O)c2cc(NC(=O)Nc3ccccc3)ccc2O[C@@H]1CN(C)Cc1ccc(C(F)(F)F)cc1	7.5	11.0	?
O=C(O)c1cccc(NCc2cccnc2)c1	.	-16.5	-13.6
COC(=O)c1cc(NC(=O)COc2c(C)cc(Cl)cc2Cl)cc(C(=O)OC)c1	.	3.6	15.2
C[C@@H]1CN([C@H](C)CO)C(=O)c2cc(NC(=O)Cc3ccccc3)ccc2O[C@H]1CN(C)Cc1ccc(-c2ccccc2)cc1	-12.1	29.0	117.0*
O=C(O)CC1CCC(CC(O)/C=C\C/C=C\CCCCCO)O1 (centres undefined)	37.9	40.1	116.8*
C[C@H]1CN([C@@H](C)CO)C(=O)Cc2cc(NS(=O)(=O)c3ccc(Cl)cc3)ccc2O[C@H]1CN(C)CC1CC1	.	-7.5	9.1
COC(=O)C(O)(c1c(C)nn(-c2ccccc2)c1N)C(F)(F)F (centres undefined)	.	-5.3	-4.0
C[C@@H]1CN([C@H](C)CO)C(=O)c2cccc(NC(=O)Nc3ccc4c(c3)OCO4)c2O[C@H]1CN(C)Cc1ccc(Oc2ccccc2)cc1	-3.3	22.9	20.4
Cc1nc(Oc2ccc(NC(=O)c3ccccc3)cc2)c2c3c(sc2n1)CCC3	.	16.9	132.9*
O=C(Nc1ccc(S(=O)(=O)Nc2nccs2)cc1)C1c2ccccc2Oc2ccccc21	.	0.2	-8.2
C[C@@H]1CN([C@@H](C)CO)C(=O)Cc2cc(NC(=O)C3CCCCC3)ccc2O[C@@H]1CN(C)Cc1ccc(Oc2ccccc2)cc1	?	9.8	94.6*
Cc1ccc(S(=O)(=O)N(C)C[C@@H]2Oc3c(NC(=O)Nc4ccc(F)cc4)cccc3C(=O)N([C@@H](C)CO)C[C@@H]2C)cc1	107.8*	30.0	57.4
C[C@H]1CN([C@@H](C)CO)C(=O)c2cccc(N(C)C)c2O[C@@H]1CN(C)Cc1ccc(Cl)c(Cl)c1	3.4	-4.8	44.7
COc1ccc2oc(-c3cccc(NC(=O)COc4ccc(Cl)cc4)c3)nc2c1	.	29.8	18.0
CS(=O)(=O)N(CC(=O)Nc1ccc(C(F)(F)F)cc1)c1ccccc1Cl	.	18.2	21.2
Cc1ccc(S(=O)(=O)Nc2ccc3c(c2)CC(=O)N([C@H](C)CO)C[C@@H](C)[C@H](CN(C)Cc2ccc(C(=O)Nc4ccccc4N)cc2)O3)cc1	.	-0.1	36.5
Cc1ccc(-c2nc3ncccc3o2)cc1NC(=O)C(C)Oc1ccc(Cl)cc1Cl (centres undefined)	.	-14.7	17.1
C[C@H](CO)N1C[C@H](C)[C@@H](CN(C)Cc2ccc3c(c2)OCO3)Oc2ccc(NC(=O)Nc3cccc4ccccc34)cc2C1=O	31.7	-6.5	42.6
C[C@H]1CN([C@@H](C)CO)C(=O)c2cc(NS(=O)(=O)c3ccccc3)ccc2O[C@@H]1CN(C)Cc1ccc(Cl)c(Cl)c1	?	-3.4	54.6
Cc1sc(/N=C/c2cn(Cc3ccccc3)c3ccccc23)c(C#N)c1C	.	-19.3	63.7
C[C@@H]1CN([C@@H](C)CO)C(=O)c2cc(NC(=O)Nc3ccc(C(F)(F)F)cc3)ccc2O[C@@H]1CN(C)Cc1ccc(C(F)(F)F)cc1	17.9	101.0*	118.0*
C[C@@H]1CN([C@@H](C)CO)C(=O)c2cccc(NC(=O)Nc3ccccc3)c2O[C@H]1CN(C)CC1CCCCC1	-2.5	29.6	93.1*
O=C(CC1(O)C(=O)N(CCc2ccccc2)c2ccc(Cl)cc21)c1ccco1 (centres undefined)	.	6.6	37.7
CCN1C(=O)/C(=C2\SC(=S)N(c3cccc(Cl)c3)C2=O)c2ccccc21	13.8	5.6	?
C[C@H]1CN([C@@H](C)CO)C(=O)Cc2cc(NS(=O)(=O)c3ccc(Cl)cc3)ccc2O[C@H]1CN(C)Cc1ccc(C(=O)Nc2ccccc2N)cc1	.	15.7	139.4*
SMILES	Hedgehog inh	MITF inhib	NOMO-1 viab
CCn1ccc(CNC(=O)Nc2cccc(C(F)(F)F)c2)n1	.	-18.5	16.5
CN1CCN(CCCN2c3ccccc3Sc3ccc(C(F)(F)F)cc32)CC1	9.8	4.7	111.9*!
C[C@H](CO)N1C[C@H](C)[C@H](CN(C)Cc2ccc(-c3ccccc3)cc2)Oc2c(NC(=O)c3ccc(-c4nccs4)cc3)cccc2C1=O	7.2	6.5	88.2*
C[C@H]1CN([C@@H](C)CO)C(=O)c2cc(NC(=O)CCC(F)(F)F)ccc2O[C@@H]1CN(C)Cc1ccc(C(=O)Nc2ccccc2N)cc1	.	0.4	?
O=S(=O)(c1ccccc1)c1nc(-c2cccs2)oc1NCC1CCCO1 (centres undefined)	.	-9.2	37.9
C[C@H]1CN([C@@H](C)CO)C(=O)c2cc(NC(=O)Nc3ccc(C(F)(F)F)cc3)ccc2O[C@@H]1CN(C)S(=O)(=O)c1ccc(Cl)cc1	47.4	20.5	121.3*
CC(C)NC(=O)N(C)C[C@@H]1Oc2c(NS(=O)(=O)c3cn(C)cn3)cccc2C(=O)N([C@H](C)CO)C[C@@H]1C	-35.6	-15.8	-26.5
C[C@@H]1CN([C@H](C)CO)C(=O)c2cccc(NC(=O)C3CCCCC3)c2O[C@@H]1CN(C)CC1CC1	-38.0	-0.7	14.2
C[C@@H]1CN([C@H](C)CO)C(=O)Cc2cc(NS(=O)(=O)c3ccc(Cl)cc3)ccc2O[C@H]1CN(C)Cc1ccccc1	0.9	-11.3	45.8
O=C(COc1ccc(I)cc1)Nc1ccc(O)cc1C(=O)O	.	-21.7	-15.9
OC(COc1ccc(F)cc1)(c1ccc(Cl)cc1)c1ccc(Cl)cc1	74.6*	38.2	121.1*
C[C@@H]1CN([C@@H](C)CO)C(=O)c2cc(NC(=O)Cc3cn(C)c4ccccc34)ccc2O[C@H]1CN(C)Cc1ccncc1	-4.6	16.6	108.8*
C[C@H]1CN([C@@H](C)CO)C(=O)Cc2cc(NC(=O)CCC(F)(F)F)ccc2O[C@H]1CN(C)Cc1ccc(C(=O)Nc2ccccc2N)cc1	.	14.8	139.2*
COc1ccc(S(=O)(=O)Nc2ccc3c(c2)C(=O)N([C@H](C)CO)C[C@H](C)[C@H](CN(C)Cc2ccc(-c4ccccc4)cc2)O3)cc1	45.5	5.1	23.9
C[C@@H]1CN([C@H](C)CO)C(=O)Cc2cc(NC(=O)C3CCCCC3)ccc2O[C@@H]1CN(C)Cc1ccc(-c2ccccc2)cc1	43.1	15.8	112.9*
C[C@H]1CN([C@@H](C)CO)C(=O)Cc2cc(N(C)C)ccc2O[C@@H]1CN(C)S(=O)(=O)c1ccc(Cl)cc1	.	3.0	8.7
C[C@H](CO)N1C[C@H](C)[C@H](CN(C)S(=O)(=O)c2ccc(F)cc2)Oc2c(NC(=O)CCCCCC(=O)Nc3ccccc3N)cccc2C1=O	.	10.3	94.9*
Cc1ccc(S(=O)(=O)Nc2ccc3c(c2)C(=O)N([C@H](C)CO)C[C@H](C)[C@@H](CN(C)Cc2ccc(Cl)c(Cl)c2)OCCCC[C@@H](C)O3)cc1	18.7	23.9	65.8
Cc1cccc(C)c1OCC(=O)Nc1cccc(C(=O)O)c1	.	20.5	2.4
Cc1cccc(NC(=O)c2ccccc2NC(=O)COc2cccc([N+](=O)[O-])c2)c1C	.	-0.4	105.4*
Cc1noc(C)c1S(=O)(=O)Nc1ccc2c(c1)C(=O)N([C@H](C)CO)C[C@H](C)[C@H](CN(C)Cc1ccc(Oc3ccccc3)cc1)O2	37.5	-8.1	42.1
C[C@@H]1CN([C@@H](C)CO)C(=O)c2cccc(NC(=O)CCCCCC(=O)Nc3ccccc3N)c2O[C@@H]1CN(C)C(=O)Nc1ccccc1	.	-28.1	11.6
